This is an account of results in PubChem BioAssay.

Assay [1] in a line: viability loss in pontine glioma line – cell-based, SU-DIPG-XXV, MIPE5.0, CellTiter-Glo, qHTS, dose response (AID 1347065; cut-off not given, nearly all actives have AC50 up to about 26 µM;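 note: cells exposed to compound for 48 hours before ATP readout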). As to conditions: CellTiter-Glo ATP luminescence. In general terms: In ATP-based viability assays light output follows the ATP content of the culture.
A short description of assay [2]: growth inhibition of DIPG cells – cell-based, MIPE4.0 library, CellTiter-Glo luminescence, qHTS (AID 1347066; cut-off not given, nearly all actives have AC50 up to about 30 µM;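 note: cells exposed to compound for 48 hours before readout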). As to conditions: SU-DIPG-VI viability, CellTiter-Glo ATP luminescence.
Assay [3] in a line: JHH-DIPG-1 glioma cell viability, MIPE5.0 library, CellTiter-Glo luminescence, qHTS (AID 1347067; cut-off not given, nearly all actives have AC50 up to about 26 µM;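 note: cells exposed to compound for 48 hours before readout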). The note with it: JHH-DIPG-1 glioma viability, CellTiter-Glo ATP luminescence.
Assay [4] is described as follows: growth inhibition of DIPG cells – cell-based, MIPE5.0 library, qHTS (AID 1347068; cut-off not given, nearly all actives have IC50 up to about 30 µM). As to conditions: SU-DIPG-XXV viability.
Assay [5] can be described thus: blockers of cellular phospholipid synthesis – cell-based, LOPAC library, screen 4, primary screen (AID 1347384; call rule not given here). As to conditions: animal cells, phospholipid biosynthesis inhibition screen; at 10 µM.
The nature of assay [6]: MELAS cybrid and Rieske KO viability enhancers – cell-based, MELAS cybrids, Rieske KO mouse fibroblasts, CellTiter-Glo, primary screen (AID 1508586;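 active = mean z-score across replicates of 1.96 or higher in either the MELAS or the Rieske mutant cell line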;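 note: z relative to plate mean and SD of compound and empty wells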). As to conditions: low glucose.
Assay [7] can be described thus: chitosan synthesis blockers in C. neoformans – flow cytometry, Cibacron Brilliant Red staining (AID 1347148; call rule not given here;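 note: compound exposure lasted three days at 37 degrees C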). As to conditions: Cryptococcus neoformans chitosan, stronger effect = lower value; at 10 µM unless noted. For orientation: In flow cytometry, cells or beads pass a laser one at a time.
Assay [8] in a line: viability loss with induced miR-34 in A549 – imaging, A549 dox-inducible miR-34, nuclei and caspase counts, primary screen (AID 1347080;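 active = compounds whose cell count with miR-34 switched on is under 0.7 times the count with it off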). The note with it: A549 miR-34 inducible, Hoechst nuclei count, 48 h.
Assay [9] in a line: compounds altering HSF1 focus formation in cells – imaging, Selleck Cancer Library (AID 1347162; in the data active = plate-normalised HSF1 focus index below about 0.46). As to conditions: human cells, HSF1 nuclear foci imaging, at 10 µM; SSMD: measured here: HSF1 foci SSMD mean; cell count: measured here: cell number; plate-normalised HSF1 focus index: stronger effect = lower value.
A short description of assay [10]: drug combination growth inhibition, ovarian cancer – cell-based, oncology-focused library, rucaparib conditional, profiling panel (AID 1508598). The note with it: patient-derived ovarian cancer cells, CellTiter-Glo viability, 144 h, stronger effect = lower value.
Where [11] appears, read: MELAS cybrid survival, CellTiter-Glo 48 h, stronger effect = higher value.
[12] abbreviates: Rieske KO mouse fibroblast survival, CellTiter-Glo 72 h.

Values joined by “and” are separate entries in the source; they are usually repeats but may differ in a detail not shown here. Equal values may be shown once. Records with an inconclusive call do not appear. Active and inactive are the calls of the source.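 Rule for the calls, unless noted: active = normalized viability below 100% at a tested concentration; inactive = the rest.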

As to `Cc1cc(C(C)(C)C)c(O)c(C)c1CC1=NCCN1`, the result in [1], in assay [2], in assay [3], in [4] and in assay [5] was inactive. The z-score in assay [6] (setting [11]) is -0.371 (inactive) and 0.43 (inactive) and 0.93 (inactive); in assay [6] (setting [12]) it was 0.698 and 0.504 and 0.891.
`NC(=O)OCC(COC(N)=O)c1ccccc1`: the call in assay [1], in assay [2], in [3], in [4] and in [5] was inactive. Moreover, the z-score in [6] (setting [11]) is 0.426 (inactive) and -0.303 (inactive); in assay [6] (setting [12]), 0.386 and -0.256.
For `CC(C)NCC(O)COc1ccc(CCOCC2CC2)cc1` (stereo unspecified), the result in [1], in assay [2], in assay [3], in assay [4] and in assay [5] was inactive.
In the case of `COc1ccc(C2CNC(=O)C2)cc1OC1CCCC1` (stereo unspecified), the molecule was classed as inactive in assay [1], in [2], in [3], in assay [4] and in [5]. The fold fluorescence in assay [7] is 10.1 [at 181.6 µM] (inactive).
In general, AC50 refers to the midpoint of the concentration-response curve, whichever way the signal moves. In general, viability refers to a read-out of living cells in per cent, often relative to untreated cells. In the case of `CN(Cc1cnc2nc(N)nc(N)c2n1)c1ccc(C(=O)N[C@@H](CCC(=O)O)C(=O)O)cc1`, in [1], the AC50 was 417 nM (active). The call in assay [3], in assay [4] and in assay [5] was inactive. Also, the fold change in [8] (stronger effect = lower value, cell number ratio, induced over uninduced) was 1.49 (inactive) and 1.21 (inactive) and 1.07 (inactive); in assay [8] (measured here: relative caspase fold change +Dox/-Dox), 1.22 and 0.656 and 1.41. The cell count in [8] (measured here: total cells with miR-34 induction, stronger effect = lower value) is 2980 and 3110 and 5280; in [8] (measured here: total cells without miR-34 induction), 2000 and 2580 and 4920; in assay [9], 7580. Besides, the fold fluorescence in [7] was 3.97 [at 117.8 µM] (inactive). This molecule also registered an SSMD in assay [9] of 2.25. The plate-normalised HSF1 focus index in assay [9] was 1.08 (inactive). Moreover, the z-score in [6] (setting [11]) is 1.68 (inactive); in assay [6] (setting [12]), -0.369. Besides, the viability in assay [10] (at 0.000305 µM, OCI-C5x cells, with rucaparib 10 µM, 100% = cells with rucaparib alone) is 110% (inactive); in assay [10] (at 0.000305 µM, OCI-C5x cells, without rucaparib) it was 111% (inactive); in assay [10] (at 0.000305 µM, OCI-P5x cells, with rucaparib 20 µM, 100% = cells with rucaparib alone), 113% (inactive); in assay [10] (at 0.000305 µM, OCI-P5x cells, without rucaparib), 112% (inactive); in assay [10] (at 0.00122 µM, OCI-C5x cells, with rucaparib 10 µM, 100% = cells with rucaparib alone) it was 104% (inactive); in [10] (at 0.00122 µM, OCI-C5x cells, without rucaparib) it was 91.8% (active). Also, the viability in [10] (at 0.00122 µM, OCI-P5x cells, with rucaparib 20 µM, 100% = cells with rucaparib alone) was 111% (inactive); in assay [10] (at 0.00122 µM, OCI-P5x cells, without rucaparib) it was 109% (inactive); in assay [10] (at 0.00488 µM, OCI-C5x cells, with rucaparib 10 µM, 100% = cells with rucaparib alone), 113% (inactive); in [10] (at 0.00488 µM, OCI-C5x cells, without rucaparib), 106% (inactive); in [10] (at 0.00488 µM, OCI-P5x cells, with rucaparib 20 µM, 100% = cells with rucaparib alone) it was 111% (inactive); in assay [10] (at 0.00488 µM, OCI-P5x cells, without rucaparib) it was 111% (inactive). The viability in [10] (at 0.0195 µM, OCI-C5x cells, with rucaparib 10 µM, 100% = cells with rucaparib alone) is 105% (inactive); in [10] (at 0.0195 µM, OCI-C5x cells, without rucaparib), 103% (inactive); in assay [10] (at 0.0195 µM, OCI-P5x cells, with rucaparib 20 µM, 100% = cells with rucaparib alone) it was 103% (inactive); in assay [10] (at 0.0195 µM, OCI-P5x cells, without rucaparib), 105% (inactive); in [10] (at 0.0781 µM, OCI-C5x cells, with rucaparib 10 µM, 100% = cells with rucaparib alone) it was 59.6% (active); in [10] (at 0.0781 µM, OCI-C5x cells, without rucaparib), 35.7% (active). Also, the viability in assay [10] (at 0.0781 µM, OCI-P5x cells, with rucaparib 20 µM, 100% = cells with rucaparib alone) is 110% (inactive); in assay [10] (at 0.0781 µM, OCI-P5x cells, without rucaparib), 98.3% (active); in assay [10] (at 0.313 µM, OCI-C5x cells, with rucaparib 10 µM, 100% = cells with rucaparib alone), 18.2% (active); in assay [10] (at 0.313 µM, OCI-C5x cells, without rucaparib), 17.2% (active); in assay [10] (at 0.313 µM, OCI-P5x cells, with rucaparib 20 µM, 100% = cells with rucaparib alone) it was 104% (inactive); in [10] (at 0.313 µM, OCI-P5x cells, without rucaparib), 93.3% (active). Besides, the viability in assay [10] (at 1.25 µM, OCI-C5x cells, with rucaparib 10 µM, 100% = cells with rucaparib alone) is 17.8% (active); in [10] (at 1.25 µM, OCI-C5x cells, without rucaparib), 16.5% (active); in [10] (at 1.25 µM, OCI-P5x cells, with rucaparib 20 µM, 100% = cells with rucaparib alone), 101% (inactive); in assay [10] (at 1.25 µM, OCI-P5x cells, without rucaparib), 90.7% (active); in [10] (at 5 µM, OCI-C5x cells, with rucaparib 10 µM, 100% = cells with rucaparib alone) it was 27.2% (active); in [10] (at 5 µM, OCI-C5x cells, without rucaparib), 26% (active). Besides, the viability in assay [10] (at 5 µM, OCI-P5x cells, with rucaparib 20 µM, 100% = cells with rucaparib alone) was 94% (active); in assay [10] (at 5 µM, OCI-P5x cells, without rucaparib), 87.3% (active).
